Measured values reported in publication PMC4552634, “A New Set of Chemical Starting Points with Plasmodium falciparum Transmission-Blocking Potential for Antimalarial Drug Discovery” (PLoS ONE, 2015).
Read-outs that look alike come from different tables or passages of the source. Hit rate of the full screen: of about 13,000 compounds, about 3,200 (25%) showed an effect of 50% or more. This is one part of the list.

Tested on: P. falciparum stage V gametocytes
Parameters: BacTiter-Glo ATP luminescence viability of purified stage V gametocytes in 384-well plates, per cent inhibition versus DMSO
Conditions: 48 h, 5 µM, inhibitor

SMILES | % Inhibition | % Inhibition (% Inhibition)
COc1cc2nc(N3CCC(CNC(=O)c4ccc(C(C)=O)cc4)CC3)nc(N)c2cc1OC.O=C(O)C(F)(F)F [TCMDC-138210] | 69.3% | 
CCc1c(CCNCCCCCCNCCc2ccc(OC)c(OC)c2C)ccc(OC)c1OC [TCMDC-132051] | 107.2% | 
Cc1noc(C)c1-c1ccc2c(Nc3ccc([N+](=O)[O-])cc3)c(C(N)=O)cnc2c1.Cl [TCMDC-136009] | -6.074% | 
CC(C)CNCc1cccc(-c2cccc(CN(CCCN3CCN(C)CC3)C(=O)CCC3CCCC3)c2)c1 [TCMDC-140554] | 109.3% | 
O=C(N[C@@H](CC1CCCCC1)C(=O)NCCN1CCCC1)c1ccc(O)c(-c2ccc(Cl)c(Cl)c2)c1 [TCMDC-140830] | 4.598% | 
CC(C)Nc1cc(C(=O)N[C@@H](Cc2ccccc2)[C@H](O)CNC2CCOCC2)c(F)c(N2CCCCS2(=O)=O)c1 [TCMDC-135541] | -18.96% | 
CCN(CC)CCN(Cc1ccc(-c2ccc(C(F)(F)F)cc2)cc1)C(=O)Cn1c(CCC2CCCCC2)nc(=O)c2ccccc21 [TCMDC-141056] | 47.99% | 
CC(C)[C@H](NC(=O)c1c(CN2CCC(N3CCCCC3)CC2)c(-c2ccccc2)nc2cc(O)ccc12)c1ccccc1 [TCMDC-140676] | 20.63% | 
C/C=C1\CN2CC[C@H]1C[C@H]2[C@H](O)c1ccnc2ccc(OC)cc12 [TCMDC-138074] |  | 4.282%
COc1cc(Nc2nccn3c(-c4ccsc4)cnc23)cc(OC)c1OC [TCMDC-134382] | 37.58% | 
CCCn1c(Sc2ccc(C#N)c([N+](=O)[O-])c2)nnc1-c1ccc(OC)cc1 [TCMDC-135582] | 31.08% | 
CC(C)Oc1cc2c(cc1NS(=O)(=O)c1ccc(-c3ccc(Cl)cc3)cc1F)CCN(C)CC2 [TCMDC-141589] | -14.09% | 
COCn1ncc2cc(-c3cccc(NC(=O)c4csc(NC(C)=O)n4)c3)ccc21 [TCMDC-133146] | 24.99% | 
CN1CCN(CC(=O)Nc2cccc(-c3ccc(-c4nc5cc(C(F)(F)F)ccc5[nH]4)s3)c2)CC1 [TCMDC-136977] | -5.014% | 
CCNC(=O)Nc1ccc(-c2cnc(N)c(-c3nc4ccc(OC)cc4[nH]3)c2)cc1 [TCMDC-135321] | -14.13% | 
CC(C)CNCc1ccc(-c2cccc(CN(C(=O)CCC3CCCC3)C3CCN(Cc4ccccc4)CC3)c2)cc1 [TCMDC-140551] | 80.54% | 
FC(F)(F)c1ccc2[nH]c(-c3ccc(-c4cccc(CNCC5CCCO5)c4)cc3)nc2c1.O=C(O)C(F)(F)F (centres unmarked) [TCMDC-133095] | -18.46% | 
Cc1cccc2c3c([nH]c12)C1(CCN(Cc2ccccc2)CC1)NC(C(=O)NCc1ccccc1)C3 (centres unmarked) [TCMDC-141244] | -26.21% | 
O=C(Nc1cccc(C(F)(F)F)c1)c1ccc(S(=O)(=O)NC2CCN(CC3CCCCC3)CC2)cc1 [TCMDC-132773] | 84.32% | 
COc1cc2cc(C(=O)Nc3ccccc3)c(N)nc2cc1OC [TCMDC-123992] | 12.69% | 
N#Cc1ccc(-c2cnc3ccc(NCCc4cccnc4)nn23)cc1 [TCMDC-136679] | 23.92% | 
COc1ccccc1OCCN(CC(O)COc1cccc2[nH]c3ccccc3c12)CC(O)COc1cccc2[nH]c3ccccc3c12 (centres unmarked) [TCMDC-141980] | -17.57% | 
Cc1ccc(-n2c(C)cc(C(=O)CN3C(=O)NC(Cc4ccccc4)C3=O)c2C)cc1 (stereo not drawn) [TCMDC-123563] | -21.41% | 
COc1ccc2c(CNCCCCCCNCc3c(OC)ccc4cc(OC)ccc34)c(OC)ccc2c1 [TCMDC-137300] | 117.1% | 

SMILES | % Inhibition | % Inhibition (% Inhibition)
CCOC(=O)c1ccc(OCCCCCCOc2ccc(Br)cc2)cc1 [TCMDC-131409] | 4.056% | 
CC(C)NC[C@@H](O)[C@H](Cc1ccccc1)NC(=O)c1cc2c3c(c1)c(C(C)C)cn3CCS(=O)(=O)N2C [TCMDC-135532] | 49.45% | 
O=C(Nc1cc(Cl)cc(Cl)c1)Nc1ccnc2ccccc12 [TCMDC-139375] | 74.86% | 
O=[N+]([O-])c1ccc(-c2nc3cc(C4=NC5CCCCC5N4)ccc3[nH]2)cc1 (centres unmarked) [TCMDC-137220] | 5.239% | 
CC(C)NCc1ccc(-c2cccc(NC(=O)c3cccc(C#N)c3)c2)cc1 [TCMDC-132649] | 48.87% | 
CN1CCCN(Cc2ccc(-c3cccc(NC(=O)c4ccc(Cl)cc4)c3)cc2)CC1 [TCMDC-132628] | 20.29% | 
O=C(Nc1cccc(-c2ccc(-c3nc4ccc(F)cc4[nH]3)cc2)c1)c1cccnc1 [TCMDC-136923] | 8.252% | 
COc1cc(Nc2nccc(N3CCC(NC(=O)Nc4cccc(C(C)=O)c4)C3)n2)cc(OC)c1OC (stereo not drawn) [TCMDC-133621] | -9.129% | 
CN(c1ccccc1C(=O)Nc1cc(Cl)ccc1Oc1ccccc1)S(=O)(=O)c1ccccc1 [TCMDC-124364] | 33.71% | 
O=C(/C=C/c1ccc(Cl)c(Cl)c1)N1CCC(CN2CCC(Cc3c[nH]c4ccccc34)CC2)CC1 [TCMDC-140143] | -20.89% | 
COc1cc2c(cc1OC)C(C(=O)Nc1cc(OC)c(OC)c(OC)c1)C(c1ccc(SC)cc1)N(C)C2=O (centres unmarked) [TCMDC-125151] | 59.65% | 
Cc1ccoc1C(=O)Nc1cccc(-c2cccc(-c3nc4ccc(C(F)(F)F)cc4[nH]3)c2)c1 [TCMDC-136835] | 10.66% | 
CCc1nc2c(N)nc(N)nc2nc1-c1ccc(OC)cc1 [TCMDC-132107] | 7.623% | 
O=c1ccc2ccc(F)c3c2n1CC3CN1CCC(NCc2ccc(-c3cccc(Cl)c3)nc2)CC1 (centres unmarked) [TCMDC-134409] | -72.08% | 
CCCCCCN1CCN(Cc2cccc(NC(=O)c3cc4ccccc4s3)c2)CC1 [TCMDC-134621] | -21.73% | 
O=C(O)c1ccc(-c2cnc3ccc(NC4CCC(O)CC4)nn23)cc1 (stereo not drawn) [TCMDC-136692] | 8.489% | 
O=C(Nc1ccc(Cl)c(Cl)c1)N(Cc1ccccc1Br)C1CCNCC1 [TCMDC-141401] | 32.46% | 
O=C(Nc1cccc(CN2CCCN(Cc3ccc(O)cc3)CC2)c1)c1ccc2ccccc2c1 [TCMDC-141857] | 26.89% | 
CCC(CC)CN1C(=O)C(C)(c2ccccc2)N=C1N (centres unmarked) [TCMDC-137051] | 1.821% | 
Cc1cccc2nc(-c3ccc(-c4cccc(CNCc5ccc(CN)cc5)c4)s3)[nH]c12.O=C(O)C(F)(F)F [TCMDC-132812] | 115.3% | 
COc1ccc(OCCCN2CCCCC2)cc1S(=O)(=O)c1ccc(OCc2ccc(C(F)(F)F)cc2)cc1 [TCMDC-132410] | 92.2% | 
CN1CCC(N(Cc2ccc(-c3ccc(C(F)(F)F)cc3)cc2)C(=O)Cn2c(SCc3cccc(F)c3F)cc(=O)c3c2CCC3)CC1 [TCMDC-141319] | 92.96% | 
COc1ccc(-c2nc(NC(=O)Cc3ccc(OC)c(OC)c3)sc2C)cc1 [TCMDC-123619] | 10.74% | 
